{"source": "PubChem BioAssay (NCATS)", "key": {"[1]": {"assay": "Cell Viability - LYMP2-017 (AID 972); further: series mostly up to about 92 µM; nearly all actives have a fitted effect of over 55% in size", "procedure,_shortened": "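CellTiter-Glo luminescence (cellular ATP, 30 min RT) measured cytotoxicity after 24 hr compound treatment at 37 C. Cells were a human lymphoblastoid line, LYMP2-017, plated at 2500/well and incubated 5 hr first; concentration-response fitted with Hill equation for AC50.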"}, "[2]": {"assay": "Cell Viability - LYMP2-019 (AID 973); further: nearly all actives have a fitted effect of over 55% in size", "procedure,_shortened": "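AC50 values come from Hill-equation fits of luminescent intracellular ATP (CellTiter-Glo, 30 min, room temperature) following 24 h compound exposure at 37 C. Cells: LYMP2-019 lymphoblastoid line, 2500 per well, in complete culture medium.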"}, "[3]": {"assay": "Cell Viability - LYMP2-021 (AID 974); further: nearly all actives have a fitted effect of over 55% in size", "procedure,_shortened": "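AC50 values come from Hill-equation fits to CellTiter-Glo luminescence (ATP content), read after 24 hour compound exposure at 37 C of 2500 LYMP2-021 lymphoblastoid cells/well; tetraoctylammonium bromide as positive control.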"}, "[4]": {"assay": "Cell Viability - LYMP2-023 (AID 975); further: series mostly up to about 92 µM; nearly all actives have a fitted effect of over 55% in size", "procedure,_shortened": "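Intracellular ATP, read by CellTiter-Glo luminescence, reports viability after 24 hr compound exposure at 37 C. 2500 lymphoblastoid cells/well (LYMP2-023) seeded 5 hr beforehand; Hill fits give AC50; positive control tetraoctylammonium bromide.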"}, "[5]": {"assay": "Cell Viability - LYMP2-025 (AID 976); further: series mostly up to about 92 µM", "procedure,_shortened": "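Cytotoxicity read as loss of intracellular ATP (luciferase luminescence) after 24 h compound treatment at 37 C. Uses LYMP2-025 lymphoblastoid cells in 1536-well format; Hill-equation modelling gives AC50; tetraoctylammonium bromide as positive control.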"}, "[6]": {"assay": "Cell Viability - LYMP2-002 (AID 977); further: series mostly up to about 92 µM", "procedure,_shortened": "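Human lymphoblastoid cells (2500/well) in complete medium were preincubated 5 hr at 37 C, then exposed to compounds for 24 hr at 37 C. Intracellular ATP was read by CellTiter-Glo luminescence; AC50 came from Hill-equation concentration-response fits.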"}, "[7]": {"assay": "Cell Viability - LYMP2-006 (AID 978); further: series mostly up to about 92 µM; nearly all actives have a fitted effect of over 60% in size", "procedure,_shortened": "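In this cytotoxicity screen, the human lymphoblastoid line grew in complete medium with test compounds for 24 hr at 37 C. Cellular ATP served as the viability signal.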"}, "[8]": {"assay": "Cell Viability - LYMP2-007 (AID 979); further: nearly all actives have a fitted effect of over 60% in size", "procedure,_shortened": "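AC50 values come from Hill-equation fits of luminescent intracellular ATP (CellTiter-Glo, 30 min, room temperature) following 24 h compound exposure at 37 C. Cells: LYMP2-007 lymphoblastoid line, 2500 per well, in complete culture medium.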"}, "[9]": {"assay": "Cell Viability - LYMP2-008 (AID 980); further: nearly all actives have a fitted effect of over 60% in size", "procedure,_shortened": "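Cytotoxicity determined from ATP-dependent luciferase luminescence (CellTiter-Glo) following 24 h compound exposure of human lymphoblastoid LYMP2-008 cells at 37 C. Concentration-response data fitted to the Hill equation to give AC50.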"}, "[10]": {"assay": "Cell Viability - LYMP2-010 (AID 981); further: nearly all actives have a fitted effect of over 55% in size", "procedure,_shortened": "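CellTiter-Glo ATP luminescence measured cytotoxicity after 24 h compound exposure at 37 C. LYMP2-010 cells were seeded at 2500/well, with tetraoctylammonium bromide as control; concentration-response curves gave AC50 values by the Hill equation.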"}, "[11]": {"assay": "Cell Viability - LYMP2-012 (AID 982)"}, "[12]": {"assay": "Cell Viability - LYMP2-014 (AID 983); further: series mostly up to about 92 µM; nearly all actives have a fitted effect of over 50% in size", "procedure,_shortened": "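Intracellular ATP loss, read by luciferase luminescence, measures acute cytotoxicity after 24 h compound exposure of lymphoblastoid LYMP2-014 cells (2500/well, 37 C). Concentration-response data fitted to the Hill equation for AC50.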"}, "[13]": {"assay": "Cell Viability - LYMP2-016 (AID 984); further: nearly all actives have a fitted effect of over 55% in size", "procedure,_shortened": "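Concentration-dependent ATP depletion measured in LYMP2-016 lymphoblastoid cells, 24 h, 37 C; luciferase-based luminescent detection; Hill-equation AC50.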"}, "[14]": {"assay": "Cell Viability - LYMP2-018 (AID 985); further: nearly all actives have a fitted effect of over 50% in size", "procedure,_shortened": "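Viability read as CellTiter-Glo luminescence (cellular ATP) after 24 hr compound exposure at 37 C of 2500 LYMP2-018 lymphoblastoid cells/well, pre-plated 5 hr. Hill-equation modelling gave AC50.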"}, "[15]": {"assay": "Cell Viability - LYMP2-020 (AID 986)", "procedure,_shortened": "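Cytotoxicity in qHTS format: luminescent ATP readout from CellTiter-Glo after 24 h compound exposure at 37 C in complete medium. LYMP2-020 lymphoblastoid cells were seeded at 2500/well; concentration-response data fitted to the Hill equation for AC50.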"}, "[16]": {"assay": "Cell Viability - LYMP2-022 (AID 987); further: nearly all actives have a fitted effect of over 55% in size", "procedure,_shortened": "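Cytotoxicity read as decreased cellular ATP (CellTiter-Glo luminescence, 30 min room temperature) after 24 hours compound exposure of 2500 lymphoblastoid LYMP2-022 cells/well at 37 C. Concentration-response data fitted with standard Hill equation for AC50.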"}, "[17]": {"assay": "Cell Viability - LYMP2-024 (AID 988); further: nearly all actives have a fitted effect of over 60% in size", "procedure,_shortened": "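Cytotoxicity was taken as a decrease in ATP (CellTiter-Glo luminescence) after 24 hr compound exposure at 37 C of LYMP2-024 lymphoblastoid cells, 2500 cells/well. Concentration-response data were fitted to the Hill equation to give AC50.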"}, "[18]": {"assay": "Cell Viability - LYMP2-026 (AID 989); further: nearly all actives have a fitted effect of over 50% in size", "procedure,_shortened": "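Cytotoxicity read as ATP-dependent luminescence (CellTiter-Glo, 30 min room temperature) after 24 h compound treatment at 37 C. LYMP2-026 lymphoblastoid line seeded at 2500 cells/well; AC50 derived by standard Hill equation.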"}, "[19]": {"assay": "Cell Viability - LYMP1-002 - Assay at 24 hr (AID 993)", "procedure,_shortened": "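qHTS cytotoxicity at 24 h: CellTiter-Glo ATP luminescence in lymphoblastoid line LYMP1-002 incubated with compound at 37 °C. Concentration-response modeled with the Hill equation for AC50; tetraoctylammonium bromide served as positive control.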"}, "[20]": {"assay": "Cell Viability - LYMP1-002 - Assay at 40 hr (AID 994); further: nearly all actives have a fitted effect of over 60% in size", "procedure,_shortened": "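Cytotoxicity was read as loss of cellular ATP (CellTiter-Glo luminescence) after 40 hr compound exposure at 37 C of 2500 LYMP1-002 lymphoblastoid cells per well. Concentration-response data were fitted with the standard Hill equation to give AC50.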"}, "[21]": {"target": "Bile acid receptor (Homo sapiens) (UniProt Q96RI1)", "sequence (Q96RI1 whole entry, looked up)": "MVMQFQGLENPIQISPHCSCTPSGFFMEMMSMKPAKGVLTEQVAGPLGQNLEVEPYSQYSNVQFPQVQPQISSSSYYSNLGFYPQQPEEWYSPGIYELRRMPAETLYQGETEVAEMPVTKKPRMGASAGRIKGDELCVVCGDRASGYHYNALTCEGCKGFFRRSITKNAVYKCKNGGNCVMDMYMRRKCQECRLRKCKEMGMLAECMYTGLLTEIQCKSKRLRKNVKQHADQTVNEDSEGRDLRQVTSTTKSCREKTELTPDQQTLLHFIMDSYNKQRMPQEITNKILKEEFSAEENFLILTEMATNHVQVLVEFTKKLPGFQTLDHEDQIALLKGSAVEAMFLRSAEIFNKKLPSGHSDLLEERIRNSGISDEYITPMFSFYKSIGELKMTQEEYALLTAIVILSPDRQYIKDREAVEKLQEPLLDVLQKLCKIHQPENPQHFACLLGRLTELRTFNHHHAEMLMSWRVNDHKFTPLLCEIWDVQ", "assay": "qHTS assay for small molecule antagonists of farnesoid X receptor signaling (AID 588526; calls by dose curve; further: potency means the concentration at half of the fitted maximal effect)", "procedure,_shortened": "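Beta-lactamase reporter antagonist mode: HEK293T FXR-UAS-bla cells, titrated compound, CDCA stimulation, 16 h 37 C, CCF4 dye 2 h RT. Data normalized to CDCA 50 uM and DMSO; Hill-fit IC50.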"}, "[22]": {"target": "Glucocorticoid receptor (Homo sapiens) (UniProt P04150)", "sequence (P04150 whole entry, looked up)": "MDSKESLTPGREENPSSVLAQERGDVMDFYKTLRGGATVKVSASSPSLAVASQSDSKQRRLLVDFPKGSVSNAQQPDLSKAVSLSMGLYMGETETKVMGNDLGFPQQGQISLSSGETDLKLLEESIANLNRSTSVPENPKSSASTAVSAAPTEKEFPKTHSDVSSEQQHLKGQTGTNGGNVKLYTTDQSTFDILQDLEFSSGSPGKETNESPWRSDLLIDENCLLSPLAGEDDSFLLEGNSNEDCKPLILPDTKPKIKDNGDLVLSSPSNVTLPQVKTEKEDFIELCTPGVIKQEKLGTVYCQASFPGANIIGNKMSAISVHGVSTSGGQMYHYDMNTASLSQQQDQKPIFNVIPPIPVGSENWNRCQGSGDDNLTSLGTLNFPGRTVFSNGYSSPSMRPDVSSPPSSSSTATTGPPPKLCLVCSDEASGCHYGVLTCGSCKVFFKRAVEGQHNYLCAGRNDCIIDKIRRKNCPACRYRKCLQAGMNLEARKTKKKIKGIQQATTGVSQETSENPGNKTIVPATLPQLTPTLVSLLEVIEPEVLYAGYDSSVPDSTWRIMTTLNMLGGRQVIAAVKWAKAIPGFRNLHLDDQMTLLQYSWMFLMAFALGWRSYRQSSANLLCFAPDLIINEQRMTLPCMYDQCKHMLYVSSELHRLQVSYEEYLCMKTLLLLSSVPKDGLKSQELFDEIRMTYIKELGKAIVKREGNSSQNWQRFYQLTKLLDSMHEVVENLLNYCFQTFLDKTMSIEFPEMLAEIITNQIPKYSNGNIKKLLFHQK", "assay": "qHTS assay for small molecule agonists of glucocorticoid receptor signaling (AID 588532; active means well fitted curve in the direction sought with a large enough effect in the signal ratio, with a control signal flat; the % refers to the signal ratio)", "details": "HeLa MMTV-bla, beta-lactamase ratio, agonist, 18 h; stronger effect = higher value; percent of dexamethasone control, DMSO zero", "procedure,_shortened": "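Using MMTV-bla HeLa cells in medium with 1% stripped FBS and 25 mM HEPES, compounds were titrated and incubated overnight-length (18 h). Beta-lactamase cleavage of CCF4 was quantified by dual-emission fluorescence.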"}, "[23]": {"target": "Glucocorticoid receptor (Homo sapiens) (UniProt P04150)", "assay": "qHTS assay for small molecule antagonists of glucocorticoid receptor signaling (AID 588533; active means well fitted inhibition curve with a large enough effect in the signal ratio, with a control signal flat, not every such curve was filed as active; the % refers to the signal ratio; further: potency means the concentration at half of the fitted maximal effect)", "procedure,_shortened": "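Antagonist-mode qHTS: compound titrations added to GRE-bla HeLa cells, then dexamethasone 2 nM final; 18 h, 37 C. CCF4 FRET fluorescence normalized to dexamethasone and DMSO; IC50 from Hill fit.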"}}, "note": "Values joined by “and” are separate entries in the source; they are usually repeats but may differ in a detail not shown here. Identical values can stand only once. Records with an inconclusive call do not appear. A call without a number means that no potency is given here. Some compounds were tested as several samples or in several runs, with calls that do not always agree. Active and inactive are the calls of the source. Unless noted, the call rests on the fitted dose curve; in most records, active means well fitted cell-killing curve with a large enough effect; inconclusive means small, poorly fitted or top-dose-only effect; inactive means flat fitted curve, though single readings scatter.", "data": [{"compound": "CC(C)(c1cc(Br)c(O)c(Br)c1)c1cc(Br)c(O)c(Br)c1", "values": [{"measurement": "outcome", "setting": "[1]", "value": "inactive"}, {"measurement": "outcome", "setting": "[2]", "value": "inactive"}, {"measurement": "outcome", "setting": "[3]", "value": "inactive"}, {"measurement": "outcome", "setting": "[4]", "value": "inactive"}, {"measurement": "outcome", "setting": "[5]", "value": "inactive"}, {"measurement": "outcome", "setting": "[6]", "value": "inactive"}, {"measurement": "outcome", "setting": "[7]", "value": "inactive"}, {"measurement": "outcome", "setting": "[8]", "value": "inactive"}, {"measurement": "outcome", "setting": "[9]", "value": "inactive"}, {"measurement": "outcome", "setting": "[10]", "value": "inactive"}, {"measurement": "outcome", "setting": "[11]", "value": "inactive"}, {"measurement": "outcome", "setting": "[12]", "value": "inactive"}, {"measurement": "outcome", "setting": "[13]", "value": "inactive"}, {"measurement": "outcome", "setting": "[14]", "value": "inactive"}, {"measurement": "outcome", "setting": "[15]", "value": "inactive"}, {"measurement": "outcome", "setting": "[16]", "value": "inactive"}, {"measurement": "outcome", "setting": "[17]", "value": "inactive"}, {"measurement": "outcome", "setting": "[18]", "value": "inactive"}, {"measurement": "outcome", "setting": "[19]", "value": "inactive"}, {"measurement": "outcome", "setting": "[20]", "value": "inactive"}, {"measurement": "Potency", "setting": "[21]", "value": "28.2 µM (active) and inactive"}, {"measurement": "activation", "setting": "[22]", "value": "-10.8% (inactive) and 25.4% (inactive) and -11.2% (inactive)"}, {"measurement": "Potency", "setting": "[23]", "value": "44.7 µM (active)"}]}]}
